The text below walks through data of PubChem BioAssay.

Assay [1] is described as follows: HepG2 liver cancer cell viability effects, profiling panel, resazurin fluorescence, 24 h, PK04 Diversity Set (AID 1172). Note: test concentration not given here. The settings on record: higher = more signal. (In general: The colour change of resazurin is a common sign of viable cells or microbes.)
Assay [2] in a line: basal S. cerevisiae growth modulation, no modifier, primary screen, OD600, strain BY4716, 24 h, basal condition (AID 1173). The following applies: OD600, 24 h, higher = more signal, called active from +8 up or from −8 down.
The nature of assay [3]: MM1S myeloma cell viability, profiling panel, resazurin fluorescence, basal, 24 h, PK04 Diversity Set (AID 1174).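 Note: MM1S multiple myeloma cell line; test concentration not given here.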 The following applies: higher = more signal, called active from +8 up or from −8 down.
Assay [4] deals with Dihydroorotate dehydrogenase (quinone), mitochondrial (Plasmodium falciparum (isolate 3D7)) (UniProt Q08210). Nature of the assay: PfDHODH enzyme inhibitors, primary screen, biochemical, C-terminal His tag, absorbance 600 nm (AID 1175).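 Note: recombinant parasite enzyme with a five histidine tag at its C terminus; test concentration not given here.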 The following applies: DCIP absorbance 600 nm, higher = more signal, called active from +8 up or from −8 down.
Sequence of Dihydroorotate dehydrogenase (quinone), mitochondrial (Plasmodium falciparum (isolate 3D7)) (Q08210 whole entry, looked up): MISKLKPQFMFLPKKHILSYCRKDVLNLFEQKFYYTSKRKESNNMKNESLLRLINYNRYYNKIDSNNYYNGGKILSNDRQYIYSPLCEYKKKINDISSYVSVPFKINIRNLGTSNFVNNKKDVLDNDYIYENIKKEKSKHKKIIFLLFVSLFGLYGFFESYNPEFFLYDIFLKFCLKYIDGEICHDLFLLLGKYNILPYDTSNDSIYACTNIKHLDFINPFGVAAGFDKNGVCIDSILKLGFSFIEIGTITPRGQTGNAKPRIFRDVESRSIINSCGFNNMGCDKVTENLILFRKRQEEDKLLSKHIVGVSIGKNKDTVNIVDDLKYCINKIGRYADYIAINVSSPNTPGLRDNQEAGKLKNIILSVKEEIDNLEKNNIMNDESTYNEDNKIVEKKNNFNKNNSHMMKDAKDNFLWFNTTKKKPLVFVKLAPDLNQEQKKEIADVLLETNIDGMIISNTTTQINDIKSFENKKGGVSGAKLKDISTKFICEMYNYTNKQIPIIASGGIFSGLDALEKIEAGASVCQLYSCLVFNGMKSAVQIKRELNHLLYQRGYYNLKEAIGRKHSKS
Assay [5] is described as follows: P. aeruginosa biofilm formation inhibitors, primary screen, strain PAO1, LB-PBS medium, absorbance 600 nm (AID 1176). Note: test concentration not given here. The settings on record: P. aeruginosa PAO1 growth/biofilm, A600, 12 h; higher = more signal.
A short description of assay [6]: S. cerevisiae RM11-1a growth modifiers, primary screen, strain RM11-1a, OD600, basal, 24 h (AID 1177).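 Note: cultures grown under basal conditions with no added stressor; test concentration not given here.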 The following applies: OD600, 24 h, higher = more signal, called active from +8 up or from −8 down.
Assay [7] can be described thus: E. coli acrAB mutant growth effects, primary screen, E. coli filamentation inducers, strain DRC39, OD650, 24 h (AID 1178).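 Note: growth measured as culture turbidity by optical density at 650 nm; test concentration not given here.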 The following applies: higher = more signal, called active from +8 up or from −8 down.
Assay [8] is described as follows: E. coli acrAB mutant growth effects, primary screen, E. coli filamentation inducers, strain DRC39, OD650, 48 h (AID 1179).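 Note: screen aims at cell division blockers that make cells filament.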 The following applies: E. coli DRC39 delta-acrAB growth, higher = more signal, called active from +8 up or from −8 down.
Assay [9] in a line: RPMI8226 myeloma cell viability, profiling panel, resazurin fluorescence, basal, 24 h, PK04 Diversity Set (AID 1180).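 Note: RPMI8826 multiple myeloma cell line at 5000 cells per well; test concentration not given here.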 The following applies: higher = more signal.
The target of assay [10] is E3 ubiquitin-protein ligase XIAP (Homo sapiens) (UniProt P98170). Nature of the assay: XIAP binders, primary screen, biophysical, small-molecule microarray, fluorescence 635 nm (AID 1181).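 Note: score merges 667 nm emission and signal to noise over triplicate slides.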 The settings on record: small-molecule microarray binding, higher = more signal.
Sequence of E3 ubiquitin-protein ligase XIAP (Homo sapiens) (P98170 whole entry, looked up): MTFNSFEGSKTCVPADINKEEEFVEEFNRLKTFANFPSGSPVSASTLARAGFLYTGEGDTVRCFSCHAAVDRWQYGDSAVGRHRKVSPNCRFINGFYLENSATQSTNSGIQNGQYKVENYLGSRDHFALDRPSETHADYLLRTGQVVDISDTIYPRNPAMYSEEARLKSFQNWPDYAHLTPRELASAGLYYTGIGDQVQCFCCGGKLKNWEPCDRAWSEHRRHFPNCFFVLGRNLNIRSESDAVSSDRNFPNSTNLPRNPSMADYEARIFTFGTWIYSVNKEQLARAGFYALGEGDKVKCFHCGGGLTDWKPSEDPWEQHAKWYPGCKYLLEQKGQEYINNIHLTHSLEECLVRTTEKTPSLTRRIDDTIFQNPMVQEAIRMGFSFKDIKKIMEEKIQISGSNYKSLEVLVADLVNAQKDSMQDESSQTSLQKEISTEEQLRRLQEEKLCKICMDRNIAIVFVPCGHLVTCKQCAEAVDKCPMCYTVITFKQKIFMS

SMILES strings stand for the structures. Calls of active or inactive are those of the source. Unless noted, the rule behind the calls is not given here.

Regarding `Cc1ccc(S[C@]2(C(=O)NCCN3CCOCC3)CC(=O)N(Cc3ccccc3Cl)[C@@H]2c2ccc(CO)cc2)cc1`, the z-score is 0.286 in assay [1]; -0.709 (inactive) in assay [2]; 1.04 (inactive) in assay [3]; 0.621 (inactive) in assay [5]; 0.381 (inactive) in [6]; 0.381 (inactive) in [7]. Moreover, the z-score in assay [8] was 0.237 (inactive); in assay [9] it was 0.958. The composite z-score in [4] was -0.245 (inactive); in assay [10], 0.0428.
With `CN(C)CCCC[C@@H]1NC(=O)[C@H]2C[C@@H](C(=O)NCCCCCNC(=O)CS)[C@@H](c3cccc(OCCO)c3)N2C1=O`, the z-score was 0.373 in assay [1]; -0.646 (inactive) in [2]; -0.212 (inactive) in assay [3]; 0.643 (inactive) in assay [5]; -0.569 (inactive) in [6]; -0.197 (inactive) in assay [7]. In addition, the z-score in [8] is -0.32 (inactive); in [9], -0.421. For the same compound, the composite z-score in [4] was -0.286 (inactive); in [10], -0.244.
As to `COc1ccc(C(O)C2C=CC3C(=O)N(c4ccccc4)C(=O)C3N2Nc2ccccc2F)cc1OCc1ccccc1` (stereo not given), the z-score was -0.299 in assay [1]; -0.737 (inactive) in assay [2]; -1.66 (inactive) in assay [3]; 1.11 (inactive) in [5]; -0.0242 (inactive) in [6]; -0.472 (inactive) in assay [7]. Also, the z-score in [8] was 0.226 (inactive); in assay [9] it was -1.55. For the same compound, the results for the composite z-score in assay [4] and in assay [10] were -0.318 (inactive) and 0.0158, respectively.
`COCCOC(=O)N1C(=O)[C@@]2(c3cc(C#Cc4ccc(OC)cc4)ccc31)[C@H](C(=O)N1CCCCCCC1)[C@H]1C(=O)O[C@H](c3ccccc3)[C@H](c3ccccc3)N1[C@@H]2c1ccc(OCCO)cc1`: the z-score in [1] was 0.73; in assay [2] it was 0.777 (inactive); in [3], 1.15 (inactive); in assay [5], 3.3 (inactive); in assay [6], 0.262 (inactive); in assay [7], 1.11 (inactive). The z-score is 2.25 (inactive) in [8] and 0.425 in assay [9]. The composite z-score is -1.37 (inactive) in assay [4] and 0.47 in assay [10].
In the case of `C=CC[C@@]1(C(=O)NCc2ccccc2)N=C(c2ccc(OCCCO)cc2)O[C@@H]1c1ccccc1N=[N+]=[N-]`, the z-score in [1] was -0.453; in [2], 0.669 (inactive); in assay [3], -2.2 (inactive); in assay [5], 1.16 (inactive); in assay [6], 2.07 (inactive); in [7], 0.335 (inactive). In addition, the z-score was -0.899 (inactive) in [8] and -0.829 in [9]. For the same compound, the composite z-score was 1.92 (inactive) in assay [4] and 0.0736 in assay [10].
Turning to `C=CCOC(=O)[C@H]1[C@@H]2C(=O)O[C@@H](c3ccccc3)[C@@H](c3ccccc3)N2[C@@H](c2ccc(OCCOC(=O)[C@H]3C[C@H]4C(=O)N[C@@H](CC(C)C)C(=O)N4[C@H]3c3ccc(O)cc3)cc2)[C@]12C(=O)Nc1ccc(I)cc12`, the z-score in assay [1] is -0.598; in [2], -0.838 (inactive); in assay [3], -0.491 (inactive); in assay [5], 0.379 (inactive); in assay [6], 0.919 (inactive); in [7] it was -0.267 (inactive). The z-score is 0.276 (inactive) in assay [8] and -0.385 in assay [9]. The composite z-score is -1.72 (inactive) in assay [4] and 0.109 in [10].
On to `O=C1C2C=CC(C(O)c3c(F)cccc3Cl)N(Nc3ccccc3)C2C(=O)N1c1ccccc1` (stereo not given), for which the z-score was 0.947 in [1]; -1.48 (inactive) in [2]; -0.478 (inactive) in assay [3]; -0.131 (inactive) in assay [5]; -0.679 (inactive) in assay [6]; 0.302 (inactive) in assay [7]. Moreover, the z-score in [8] is 1.28 (inactive); in assay [9], 0.284. Moreover, the composite z-score in assay [4] was 0.693 (inactive); in assay [10], 0.0975.
As to `COc1ccc([Si](C)(C)[C@H]2[C@H](CC(=O)N3Cc4ccccc4C[C@H]3CO)O[C@@]3(C(=O)N(Cc4ccc(N5CCC5=O)cc4)c4ccccc43)[C@@H]2C)cc1`, the z-score in assay [1] is 0.194; in assay [2], -0.535 (inactive); in assay [3], -1.56 (inactive); in assay [5], 0.201 (inactive); in assay [6] it was 1.83 (inactive); in assay [7] it was -0.0476 (inactive). For the same compound, the z-score is -0.421 (inactive) in assay [8] and -1.26 in assay [9]. The composite z-score in assay [4] was -3.08 (inactive); in [10] it was 0.216.
Regarding `CCOC(=O)[C@H]1C/C=C/C[C@H](C(=O)OCC)C(=O)O[C@H]2[C@@H](OC)O[C@H](CO)[C@@H](OC(=O)Nc3ccc(C#N)cc3)[C@@H]2OC1=O`, the z-score is -4.61 in [1]; 0.516 (inactive) in assay [2]; -8.87 (active) in [3]; 1.94 (inactive) in [5]; -0.166 (inactive) in assay [6]; 1.1 (inactive) in assay [7]. Besides, the figures for the z-score in assay [8] and in [9] were 1.58 (inactive) and -7.15, respectively. Besides, the composite z-score is -1.26 (inactive) in assay [4] and 0.122 in [10].
In the case of `COC(=O)[C@@]1(Cc2ccc(F)cc2)[C@H]2c3cc(C(=O)N(C)C)n(Cc4ccc(S(C)(=O)=O)cc4)c3C[C@H]2CN1C(=O)c1ccccc1`, the z-score was -0.304 in assay [1]; 0.571 (inactive) in [2]; -0.0532 (inactive) in assay [3]; 0.122 (inactive) in [5]; 0.325 (inactive) in assay [6]; -0.104 (inactive) in assay [7]. Further, the z-score was 0.118 (inactive) in assay [8] and -1.04 in assay [9]. Moreover, the composite z-score in [4] was 0.382 (inactive); in assay [10] it was -0.102.
In the case of `COc1ccc([C@H]2C[C@H]3C(Br)=C[C@@H]2C(=O)[C@]32CO2)cc1`, the z-score in assay [1] was 0.158; in assay [2], -6.22 (inactive); in assay [3], -0.0566 (inactive); in assay [5], -0.647 (inactive); in [6], 0.844 (inactive); in [7], 1.75 (inactive). The values for the z-score in [8] and in assay [9] were 0.406 (inactive) and 0.869, respectively. For the same compound, the composite z-score is 1.03 (inactive) in assay [4] and -0.0292 in [10].
In the case of `CC(C)(C)OC(=O)CC[C@]1(C(=O)NCC(O)CO)COC(c2ccc(OCCCO)cc2)=N1` (stereo not given in full), the z-score in assay [1] was 0.245; in [2], 0.525 (inactive); in assay [3], 0.198 (inactive); in [5], 0.826 (inactive); in assay [6], 1.51 (inactive); in assay [7] it was 0.116 (inactive). Further, the z-score in assay [8] was 0.0752 (inactive); in assay [9] it was 0.467. Also, the composite z-score in assay [4] is 0.563 (inactive); in assay [10] it was -0.181.
